Source: PubChem (Sanford-Burnham Center for Chemical Genomics)
CYP2C9 inh = blocks human cytochrome P450 2C9; CYP2C9 Supersomes, luciferin-H conversion, luminescence; inhibition, % at 5 µM; 96,000 compounds, 20% hits;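 active means blocking of liver enzyme CYP2C9 beyond about 50% at 5 µM, limit read from the data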
CYP2C9 act = CYP2C9 (human) activation. recombinant CYP2C9, luciferin-H conversion, luminescence; active compounds read high; factor 1 = untreated enzyme, 0 = blocked. activation factor at 5 µM. 96,000 compounds, 1.4% hits. AID 1024;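 active means activation factor of 2 or more for CYP2C9 at a 5 µM dose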;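 further: 0 = sulfaphenazole-blocked wells and 1 = vehicle-only wells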
CYP2C19 inh = blocks human cytochrome P450 2C19 | P33261 | CYP2C19 Supersomes, luciferin-H EGE luminescence, 30 min | inhibition, % at 5 µM | 96,000 compounds, 21% hits;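 active means CYP2C19 inhibition above a set limit at 5 µM in the primary screen, cut at about 50% in these data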;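 further: plate controls were negative control wells for no effect and 2.5 mM tranylcypromine positive control for full effect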
Target sequence (P33261 whole entry, looked up): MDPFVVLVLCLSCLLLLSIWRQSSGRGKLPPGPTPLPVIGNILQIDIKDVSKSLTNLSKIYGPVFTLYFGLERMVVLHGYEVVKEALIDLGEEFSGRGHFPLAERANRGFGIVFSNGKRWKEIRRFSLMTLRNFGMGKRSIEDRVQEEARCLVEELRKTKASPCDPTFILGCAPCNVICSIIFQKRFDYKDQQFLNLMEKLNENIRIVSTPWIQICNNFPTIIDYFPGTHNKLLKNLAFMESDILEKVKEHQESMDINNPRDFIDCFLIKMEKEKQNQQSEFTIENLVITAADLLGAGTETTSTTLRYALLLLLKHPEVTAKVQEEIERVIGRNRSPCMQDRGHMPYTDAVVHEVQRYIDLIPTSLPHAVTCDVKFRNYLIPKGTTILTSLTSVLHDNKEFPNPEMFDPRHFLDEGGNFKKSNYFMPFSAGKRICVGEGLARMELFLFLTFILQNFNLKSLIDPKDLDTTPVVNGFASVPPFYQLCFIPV
CYP2C19 act = cytochrome P450 2C19 (human) activation. P33261. recombinant CYP2C19, luciferin-H EGE luminescence; active compounds read high; 0 = fully inhibited enzyme, 1 = untreated enzyme. activation factor at 5 µM. 96,000 tested, under 10 active;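 active means activation factor of at least 2 at 5 µM in the primary screen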;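 further: 0 = wells with 2.5 mM tranylcypromine and 1 = vehicle-only wells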
PLAP act = human PLAP activation | P05187 | 96,000 compounds, 1.2% hits | activation fold at 20 µM | purified PLAP enzyme, luminescent substrate read-out; active compounds read high; in the data active means activation fold above about 2
Numbers without * were called inactive. An excerpt weighted towards active compounds, which were near 31% of everything screened.

SMILES	CYP2C9 inh	CYP2C9 act	CYP2C19 inh	CYP2C19 act	PLAP act
CC(C)N1C(=O)C2C(C(=O)NC3CCCCC3)C3C=CC2(O3)C1C(=O)NC1CCCCC1 (stereo not drawn)	-2	1	-1	1	1
COc1ccc(C)cc1NC(=O)C(CCS(C)(=O)=O)NC(C)=O (stereo not drawn)	0	1	-3	1	0.9
COC(=O)C1=C(C(=O)c2ccccc2)C(c2ccc(O)c(OC)c2)n2nnnc2N1 (stereo not drawn)	27	0.7	2	1	1
O=C1OCCC1Sc1nnc(-c2cccs2)n1Cc1ccccc1 (stereo not drawn)	10	0.9	9	0.9	1
C/C(=N\NS(=O)(=O)c1ccc(Cl)c([N+](=O)[O-])c1)c1cc2ccccc2o1	100*	0	97*	0	1.6
CC1=C(C#N)CCC(=O)N1Cc1ccc(C)cc1	18	0.8	61*	0.4	1
CCCCN(C)CCNC(=O)Cn1ncc2c(=O)oc3ccc(C)cc3c21	-2	1	-4	1	1
O=C(CSc1ncnc2ccccc12)Nc1ccc2c(c1)OCO2	40	0.6	62*	0.4	0.6
COC(=O)c1c(-c2cccc3ccccc23)csc1NC(=O)Cc1ccc(OC)c(OC)c1	87*	0.1	62*	0.4	1.6
CC1CCc2c(C(=O)Oc3cccc(-n4cnnn4)c3)csc2C1 (stereo not drawn)	-9	1.1	2	1	1.1
O=C(OCCN1CCOCC1)c1cccs1	-11	1.1	2	1	1
C=CCNCc1cccn1-c1ccccc1	3	1	8	0.9	1.1
Cc1ccc(C(=O)C2C(=O)c3ccccc3C2=O)cc1	77*	0.2	13	0.9	1
CC(C)(C)c1cc(CNC2CS(=O)(=O)C[C@@H]2O)cc(C(C)(C)C)c1O (stereo partly drawn)	15	0.9	6	0.9	1.3
COc1cc([N+](=O)[O-])ccc1NC(=O)C[n+]1cccc(C)c1	-7	1.1	-4	1	0.9
CCOc1ccc(Nc2nc(Cc3nnc(SCC(=O)NC4CCCCC4)n3C)cs2)cc1	91*	0.1	79*	0.2	1.8
COC(=O)C1CCN(S(=O)(=O)c2cn(C)c(=O)n(C)c2=O)CC1	-10	1.1	-13	1.1	1.1
C=CCn1c(C(C)NC(=O)c2ccccc2)n[nH]c1=S (stereo not drawn)	4	1	62*	0.4	0.9
CCCc1[nH]nc2c1C(c1cccc(OC)c1)C(C#N)=C(N)O2 (stereo not drawn)	76*	0.2	73*	0.3	1.5
COc1ccc(Cn2nnnc2C(c2cccs2)N2CCSCC2)cc1 (stereo not drawn)	59*	0.4	83*	0.2	0.8
O=C1C(C=NCc2ccccn2)=C(O)c2ccccc21	1	1	30	0.7	1.6
CC1=CCC2C(=O)N(c3nc4ccccc4n3C)C(=O)C2C1 (stereo not drawn)	-2	1	2	1	1.7
CC1Oc2ccccc2N(CC(=O)c2ccccc2)C1=O (stereo not drawn)	19	0.8	46	0.5	0.9
CN(C)CCCN(C(=O)c1cccs1)c1nc(-c2ccccc2)cs1	74*	0.3	92*	0.1	1.6
COc1ccc(Cl)cc1Nc1nc(-c2sc(NC(=O)CC(C)C)nc2C)cs1	52*	0.5	32	0.7	1
SMILES	CYP2C9 inh	CYP2C9 act	CYP2C19 inh	CYP2C19 act	PLAP act
CCC(c1nnnn1C1CCCC1)N1CCN(c2ccccc2)CC1 (stereo not drawn)	46	0.5	21	0.8	0.9
Cn1[nH]c(=O)c(Cl)c(Cl)c1=O	9	0.9	4	1	0.9
COC(=O)/C(=C\Nc1ccccc1N)c1ncc(C(F)(F)F)cc1Cl	8	0.9	32	0.7	1.1
COC(=O)C1=NN(c2ccccc2)C2(S1)S/C(=C\c1ccccc1)C(=O)N2c1ccccc1 (stereo not drawn)	54*	0.5	88*	0.1	1.4
CC(C)(C)NC(=O)C(=O)NNC(=O)C12CC3CC(CC(C3)C1)C2	12	0.9	-8	1.1	1.6
Cc1nnc(NC(=O)c2ccc(S(=O)(=O)N(C)Cc3ccccc3)cc2)o1	78*	0.2	-11	1.1	1.6
O=C(Nc1cc(C(F)(F)F)ccc1N1CCCC1)c1ccc2c(c1)OCO2	77*	0.2	69*	0.3	0.9
CC1CCCCC1NC(=O)C1CCN(S(=O)(=O)c2cccc3nsnc23)CC1 (stereo not drawn)	-76	1.8	-25	1.3	0.7
CN(Cc1ccccc1)C(=O)Cn1c(=O)oc2cc(S(=O)(=O)NCc3ccccc3)ccc21	4	1	7	0.9	1.1
O=C(Cn1cccc1C(=O)c1ccccc1)NCc1ccccn1	10	0.9	3	1	0.9
CCc1nn(-c2ccccc2)c(N)c1-c1ccc(OC)c(OC)c1	-68	1.7	3	1	1.1
COc1ccccc1N1CCN(C(c2ccc(F)cc2)c2nnnn2C(C)C)CC1 (stereo not drawn)	46	0.5	52*	0.5	1.2
COc1ccc(C2Nc3ccc4ccccc4c3-c3c2c(=O)oc2ccccc32)cc1 (stereo not drawn)	83*	0.2	12	0.9	1.9
Cc1cc(F)ccc1S(=O)(=O)Nc1c(C)n(C)n(-c2ccccc2)c1=O	50*	0.5	91*	0.1	1.1
O=C(CSc1ncnc2c1oc1ccccc12)N1CCCc2ccccc21	35	0.7	24	0.8	1.4
COc1ccc(OC)c(C(c2nnnn2Cc2ccccc2)N2CCN(C)CC2)c1 (stereo not drawn)	4	1	12	0.9	1.4
COc1ccccc1CN1CCN(C(=O)c2ccncc2)CC1	12	0.9	87*	0.1	0.9
Cc1ccc(Nc2nc(N)nc(CN3CCN(C)CC3)n2)cc1	-29	1.3	-19	1.2	1.5
O=C(C/C=N\OCc1c(Cl)cccc1Cl)Oc1ccc(Cl)cc1Cl	-11	1.1	8	0.9	0.9
C=CCn1c(SC(C)C(=O)NC2(C#N)CCCCC2)nnc1-c1ccc(OC)cc1 (stereo not drawn)	26	0.7	38	0.6	1.2
Cc1ccc(S(=O)(=O)Nc2ccccc2F)cc1C(=O)NCCCN1CCCC1=O	4	1	-7	1.1	1.1
CCOc1ccc2nc(NC(=O)c3cnc(C)cn3)sc2c1	40	0.6	35	0.7	2.6*
COc1cc(NC(=O)Cc2cccs2)cc(OC)c1	40	0.6	81*	0.2	0.9
CCOC(=O)c1sc(Nc2cccc(C)c2C)nc1C	70*	0.3	11	0.9	0.8
COc1ccc(NC(=O)N2CCN(c3cccc(C(F)(F)F)c3)CC2)cc1	-31	1.3	-10	1.1	0.9
N#Cc1nc(-c2cccs2)oc1NCc1ccco1	90*	0.1	76*	0.2	1
COc1ccc(-c2nnc(SCC(=O)N3CCC(Cc4ccccc4)CC3)o2)cc1OC	65*	0.4	93*	0.1	1.6
NC(=O)C1CCN(Cc2nnnn2Cc2ccco2)CC1	-2	1	-6	1.1	0.9
CCCOc1ccc(CC(=O)NCc2ccco2)cc1OC	43	0.6	63*	0.4	1.3
